Consider 26 compounds from PubChem BioAssay AID1851 (National Center for Advancing Translational Sciences (NCATS), 2009).

In general, AC50 refers to the concentration giving half of the maximal activity seen.

Hit rate of the full screen: of about 16,000 compounds, about 5,800 (36%) were called active. Another 23% or so got no clear call; they are omitted. Some of the results follow. Values without a mark were called inactive. Calls come from the whole dose curve; as a rule, active = well fitted curve in the direction sought with a large enough effect; inconclusive = small, poorly fitted or top-dose-only effect, or effect the other way; inactive = no such curve, though single readings can be large or run the other way.
% is set by controls: 0 for no effect and ±100 for the full control effect.

For the test, the target named is Cytochrome P450 2C19 (Homo sapiens) (UniProt P33261). Kind of test: Cytochrome panel assay with activity outcomes. The following applies: recombinant CYP, pro-luciferin dealkylation, luminescence, p450-cyp2c19; series mostly up to 57.1 µM. The protocol: The P450 gene superfamily is involved in the metabolism and clearance of xenobiotics. This assay used various human CYP P450 isozymes to measure the dealkylation of various pro-luciferin substrates to luciferin. The luciferin is then measured by luminescence after the addition of a luciferase detection reagent. Pro-luciferin substrate concentration in the assay was equal to its KM for its CYP P450 isozyme. Inhibitors and some substrates limit the production of luciferin, and decrease measured luminescence.
Cytochrome P450 2C19 (Homo sapiens), sequence (P33261 whole entry, looked up): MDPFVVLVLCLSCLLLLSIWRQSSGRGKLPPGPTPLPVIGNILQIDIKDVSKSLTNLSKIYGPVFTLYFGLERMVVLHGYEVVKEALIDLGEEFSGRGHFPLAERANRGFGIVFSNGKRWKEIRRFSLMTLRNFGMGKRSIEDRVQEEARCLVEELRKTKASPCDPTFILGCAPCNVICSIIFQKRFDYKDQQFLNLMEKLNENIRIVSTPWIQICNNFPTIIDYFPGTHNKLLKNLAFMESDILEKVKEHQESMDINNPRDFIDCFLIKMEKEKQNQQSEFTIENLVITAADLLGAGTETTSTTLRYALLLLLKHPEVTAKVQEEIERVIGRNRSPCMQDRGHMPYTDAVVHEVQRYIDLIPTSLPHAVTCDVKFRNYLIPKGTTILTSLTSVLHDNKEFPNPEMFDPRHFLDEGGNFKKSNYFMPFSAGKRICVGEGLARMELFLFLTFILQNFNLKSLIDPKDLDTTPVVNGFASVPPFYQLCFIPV
NCGC Assay Protocol Summary:
1, Reagent, 2 uL, Isozyme and Pro-Luciferin
2, Library compounds, 23 nl, 40 uM to 0.24 nM dilution series
3, Controls, 23 nl, Isozyme specific inhibitor
4, Reagent, 2 uL, NADPH regeneration solution
5, Incubation time, 60 min, Isozyme specific temperature
6, Reagent, 4ul, Detection reagent
7, Incubation time, 20 min, Isozyme specific temperature
8, Detection, 1 sec, ViewLux luminescent read
The luciferase-based P450-GloTM Screening Systems were obtained from Promega (Madison, WI) for CYP 1A2 (V9770), CYP 2C9 (V9790), CYP2 C19 (V9880), CYP 2D6 (V9890), and CYP 3A4 Luciferin-PPXE (V9910) and were adapted for 1,536-well microplates and an automated protocol. The control compounds furafylline for 1A2 (F124), sulfaphenazole for CYP 2C9 (S0758), ketoconazole for CYP 2C19 (K1003), quinidine for 2D6 (Q3625), and ketoconazole for 3A4 (K1003) were purchased from Sigma Aldrich (St. Louis, MO). Recombinant P450 enzymes were obtained from baculovirus constructs expressed in insect cells (BD/Gentest).
Medium-binding white solid Kalypsys plates used. Mixtures kept on ice. 1A2: 10 nM 1A2, 100 uM Luc-ME, 100 mM KPO4; 2C9: 10 nM 2C9, 100 uM Luc-H, 25 mM KPO4; 2C19: 5 nM 2C19, 10 uM Luc-H EGE, 50 mM KPO4; 2D6: 5 nM 2D6, 30 uM Luc-ME EGE, 100 mM KPO4; 3A4: 10 nM, 25 uM Luc-PPXE. All amounts are reflected in their final concentration, working concentration is 2x.
NADPH regeneration solution: 1.3 mM NADP+, 3.3 mM glucose-6-phosphate, 3.3 mM MgCl2, 0.4 U/mL glucose-6-phosphate dehydrogenase for all isozymes, 200 mM KPO4 for 3A4. Mixture prepared at RT but kept on ice during automated run.
RT incubation in auxilliary plate hotel for 1A2, 2D6, and 3A4; 37C for 2C9 and 2C19.
Keywords: P450, CYP1A2, CYP2C19, CYP2C9, CYP2D6, CYP3A4, Luciferase, MLSMR, MLSCN, NIH Roadmap, qHTS, NCGC
As to `COc1ccc2c(c1)c(CC(=O)O)c(C)n2Cc1ccc(Cl)cc1`, the AC50 is 10 µM (active). Still for that read-out and setting: for `c1ccc2c(-n3ccnc3)nc(-c3ccoc3)nc2c1` the value was 20 µM (active); for `CCOc1ccc(NC2=NCC(=O)N2Cc2cccs2)cc1`, 11.2 µM (active). Same read-out and setting: in the case of `CC1CCN(C(=S)c2ccc(O)cc2)CC1` it was 3.55 µM (active). Same read-out and setting: in the case of `O=C(NCc1n[nH]c(=S)n1-c1cccc(Cl)c1)c1ccc(S(=O)(=O)N2CCCC2)cc1` it was “inactive”; in that of `CN(Cc1ccco1)c1ncnc2ccc(-c3cccc(NS(C)(=O)=O)c3)cc12`, 7.94 µM (active).

`CCSC[C@@H](N)C(=O)O`: the activity, negative = inhibition is 17.8% [at 11.4 µM].

Consider `Cc1cccc(CNc2ccnc(-c3ccccc3Cl)n2)c1`, for which the AC50 was 1.26 µM (active).

Regarding `CCCNC(=O)N1CCC(C(=O)c2ccc(F)cc2)CC1`, the AC50 is 17.8 µM (active).

For `Cc1sc2nc(C3CC3)nc(SCC(=O)N3CC(=O)Nc4ccccc43)c2c1C`, the AC50 is 3.98 µM (active). On the same count and under the same terms, for `COCCNc1cc(-c2ccccc2C(F)(F)F)ncn1` the value was 7.94 µM (active). On to `CCCOc1ccc(N2C(=O)CC(S/C(N)=N/N=C(\C)c3cccs3)C2=O)cc1` (stereo unspecified), for which the AC50 is 6.31 µM (active). For the compound `CN(C)S(=O)(=O)c1nc(Cl)c2[nH]cnc2n1`, the activity, negative = inhibition was 24.6% [at 11.4 µM]. As to `COc1cccc(Nc2ncc3nc(-c4ccc(Cl)cc4)c(=O)n(CCC#N)c3n2)c1`, the AC50 entry was “inactive”. Consider `CCOC(=O)C1=C(N)n2c(s/c(=C/c3ccccc3)c2=O)=C(C(=O)OCC)C1c1ccccc1` (stereo unspecified), for which the AC50 result was “inactive”. For `COC(=O)[C@@]1(Cc2ccccc2)[C@@H]2C(=CC(=O)[C@H]2CC(=O)C(=O)N(C)C)CN1C(=O)c1ccccc1`, the AC50 result is “inactive”. The same measure, in the same setting: for `NNc1nncc2ccccc12` the value was “inactive”; for `CC1(O)c2ccccc2C(=O)N1CCc1ccccc1F` (stereo unspecified), 0.251 µM (active). Regarding `O=S(=O)(O)c1cc(O)c2c(O)c(N=Nc3cccc4ccccc34)c(S(=O)(=O)O)cc2c1`, the activity, negative = inhibition was -44.3% [at 11.4 µM]. For the compound `O=C1Nc2ccc(F)cc2C12Nc1ccccc1-c1nnc(SCc3ccccc3F)nc1O2` (stereo unspecified), the AC50 is 4.47 µM (active). Turning to `COc1ccc2[nH]cc(CCNc3ncnc4ccc(-c5ccc6c(c5)OCO6)cc34)c2c1`, the AC50 was 1.58 µM (active). As to `O=c1cnc2cnc(Oc3ccccc3)nc2n1CCc1ccccc1`, the half-maximal activity concentration (AC50) was 6.31 µM (active). Same read-out and setting: in the case of `CC(NC(=O)c1ccccc1)c1nc2ccccc2n1Cc1ccccc1F` (stereo unspecified) it was 8.91 µM (active).

For `Cc1ccc(CCN2CC(C(=O)NCCN3CCOCC3)CC2=O)cc1` (stereo unspecified), the AC50 entry is “inactive”. Turning to `CC(=O)N(C[C@@H](C)C(=O)O)c1c(I)cc(I)c(N)c1I`, the activity, negative = inhibition was -29.6% [at 25.6 µM]. On to `COCCn1c(=O)c(CCc2ccccc2)nc2cnc(Oc3cccc(Cl)c3)nc21`, for which the AC50 is 15.8 µM (active).
